Results published in PubChem BioAssay (NCI).
The panel holds about 79,000 compounds, 15% with a hit somewhere; the sample as a whole holds those more often. Calls of active or inactive are those of the source. Cut-off read from the data, not from the text of the source: active = growth inhibition above about 70%; inactive = the rest.

Legend:
[1] = NCI Yeast Anticancer Drug Screen. Data for the mec2-1 strain (AID 157); details: S. cerevisiae mec2-1 strain, active compounds read high
Method in brief: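 Yeast mec2-1 mutant treated with compound. Readout: growth inhibition vs vehicle controls.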

[2] = NCI Yeast Anticancer Drug Screen. Data for the rad14 strain (AID 159);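 note: 0% = growth of vehicle-treated control cultures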; details: S. cerevisiae rad14 strain growth inhibition, active compounds read high
Method in brief: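 Growth inhibition vs vehicle controls; genetically altered yeast strain (DNA damage repair defect) treated with test compounds.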

[3] = NCI Yeast Anticancer Drug Screen. Data for the sgs1 mgt1 strain (AID 161);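 note: 0% = growth of cultures given vehicle only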; details: S. cerevisiae sgs1 mgt1 strain, active compounds read high
Method in brief: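 Genetically altered yeast, compound exposure, growth inhibition relative to vehicle.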

[4] = NCI Yeast Anticancer Drug Screen. Data for the CLN2oe strain (AID 163);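 note: 0% = growth of vehicle-only control cultures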; details: S. cerevisiae CLN2oe strain, active compounds read high
Method in brief: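 Read-out: yeast growth inhibition, expressed relative to vehicle-only controls. The strain bears an engineered cell-cycle alteration.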

[5] = NCI Yeast Anticancer Drug Screen. Data for the cln2 rad14 strain (AID 165);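 note: 0% = growth equal to vehicle treated cultures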; details: S. cerevisiae cln2 rad14 strain, active compounds read high
Method in brief: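 cln2 rad14 yeast strain; compound exposure; growth inhibition read vs vehicle controls.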

[6] = NCI Yeast Anticancer Drug Screen. Data for the bub3 strain (AID 167); details: S. cerevisiae bub3 mutant strain, active compounds read high
Method in brief: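 Readout: yeast growth inhibition, expressed relative to vehicle-only wells. The test organism is a mutant strain from a panel with lesions in DNA repair or checkpoint genes.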

[7] = NCI Yeast Anticancer Drug Screen. Data for the wt2 strain (AID 169);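 note: 0% = growth of vehicle-treated yeast cultures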; details: S. cerevisiae wt2 strain growth inhibition, active compounds read high
Method in brief: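 Read-out: growth inhibition versus vehicle-treated control cultures after compound exposure of the yeast strain.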

[8] = NCI Yeast Anticancer Drug Screen. Data for the mlh1 strain (AID 171);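 note: 0% = growth of vehicle-treated control cultures of the same strain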; details: S. cerevisiae mlh1 strain growth inhibition, active compounds read high
Method in brief: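 Read-out: growth inhibition versus vehicle controls. Strain: engineered yeast with a defined DNA repair or cell cycle defect, compound-treated.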

[9] = NCI Yeast Anticancer Drug Screen. Data for the sgs1 strain (AID 173);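 note: 0% = growth of vehicle-only control cultures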; details: S. cerevisiae sgs1 mutant, active compounds read high
Method in brief: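 Read-out: yeast growth inhibition relative to vehicle controls, following compound exposure of a strain with a defined DNA repair/cell cycle alteration.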

[10] = NCI Yeast Anticancer Drug Screen. Data for the mlh1 rad18 strain (AID 175); details: S. cerevisiae mlh1 rad18 strain growth inhibition, active compounds read high
Method in brief: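 Yeast w/ defined DNA-repair lesions; compound exposure; growth vs vehicle controls → % inhibition.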

[11] = NCI Yeast Anticancer Drug Screen. Data for the rad18 strain (AID 177); details: S. cerevisiae rad18 mutant growth inhibition, active compounds read high
Method in brief: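 Readout: growth inhibition vs vehicle controls. Cells: genetically altered yeast strain, DNA repair defect.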

[12] = NCI Yeast Anticancer Drug Screen. Data for the rad52 strain (AID 147);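 note: 0% = growth of vehicle-treated control cultures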; details: S. cerevisiae rad52 mutant growth inhibition, active compounds read high
Method in brief: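 Read-out: growth inhibition versus vehicle-treated controls. Cells were a DNA repair-deficient yeast strain treated with compounds.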

[13] = NCI Yeast Anticancer Drug Screen. Data for the wt1 strain (AID 149);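 note: 0% = growth of vehicle-treated wt1 cultures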; details: S. cerevisiae wt1 strain (SPY 50644) growth inhibition, active compounds read high
Method in brief: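 Growth inhibition read against vehicle controls after compound exposure of the wt1 yeast strain.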

[14] = NCI Yeast Anticancer Drug Screen. Data for the rad50 strain (AID 155);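 note: 0% = growth of vehicle-only cultures of the same strain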; details: S. cerevisiae rad50 strain growth inhibition, active compounds read high
Method in brief: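 Readout: growth inhibition relative to vehicle-treated cultures. Compound exposure was carried out in a genetically defined yeast strain deficient in DNA damage repair.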

[15] = NCI Yeast Anticancer Drug Screen. Data for the rad50EPP+ strain (AID 151);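 note: 0% = growth of vehicle-treated control cultures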; details: S. cerevisiae rad50 mutant strain, active compounds read high
Method in brief: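 Growth inhibition read against vehicle controls in rad50EPP+ yeast, a strain altered in DNA damage repair, after compound exposure.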

[16] = NCI Yeast Anticancer Drug Screen. Data for the mgt1 strain (AID 153); details: S. cerevisiae mgt1 mutant growth inhibition, active compounds read high
Method in brief: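 mgt1 yeast grown with test compound; read-out is growth inhibition versus vehicle-treated cultures.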

[17] = at 5.0 µM (retest, dose inferred, filed as 0.5)
[18] = at 50.0 µM (retest, dose inferred, filed as 5.0)

Measured: growth inhibition

CC(=O)O[C@H]1CC[C@@]2(C)C(=CC[C@@H]3C2CC[C@]2(C)C(=O)NC(=O)CC32)C1 (some centres undefined)
inactive: [1]; at 100.0 µM -23% | [2]; at 1.2 µM -29% | [2]; at 3.7 µM -27% | [2]; at 11.0 µM -26% | [2]; at 33.0 µM -11% | [2]; at 100.0 µM -41% | [3]; [17] 21% | [4]; at 1.2 µM 2% | [4]; at 3.7 µM -4% | [4]; at 11.0 µM -16% | [4]; at 33.0 µM -13% | [4]; at 100.0 µM -23% | [5]; [17] -6% | [5]; [18] 13% | [5]; at 50.0 µM 29.5% | [6]; at 1.2 µM -14% | [6]; at 3.7 µM -29% | [6]; [17] 1% | [6]; at 11.0 µM -22% | [6]; at 33.0 µM -20% | [6]; [18] 46% | [6]; at 50.0 µM 9.95% | [6]; at 100.0 µM -31% | [7]; at 1.2 µM 8% | [7]; at 3.7 µM 19% | [7]; at 11.0 µM 46% | [8]; at 1.2 µM 1% | [8]; at 3.7 µM 17% | [8]; at 11.0 µM 57% | [8]; at 100.0 µM 64% | [9]; at 1.2 µM 16% | [9]; at 3.7 µM 40% | [10]; [17] -17% | [10]; [18] 3% | [10]; at 50.0 µM -0.8% | [11]; at 1.2 µM -1% | [11]; at 3.7 µM 0% | [11]; at 11.0 µM 1% | [11]; at 33.0 µM 4% | [11]; at 100.0 µM 0%
active: [3]; [18] 74% | [3]; at 50.0 µM 81.5% | [7]; at 33.0 µM 73% | [7]; at 100.0 µM 71% | [8]; at 33.0 µM 75% | [9]; at 11.0 µM 70% | [9]; at 33.0 µM 86% | [9]; at 100.0 µM 79%

COC(=O)C(=O)CC(=O)c1cccc(OC)c1
active: [7]; at 33.0 µM 71% | [7]; at 100.0 µM 92% | [9]; at 100.0 µM 82%
inactive: [12]; at 1.2 µM -9% | [12]; at 3.7 µM -10% | [12]; at 11.0 µM -5% | [12]; at 33.0 µM 10% | [12]; at 100.0 µM 17% | [13]; at 1.2 µM 1% | [13]; at 3.7 µM 9% | [13]; at 11.0 µM 24% | [13]; at 33.0 µM 28% | [13]; at 100.0 µM 39% | [14]; at 1.2 µM -13% | [14]; at 3.7 µM -15% | [14]; [17] -150% | [14]; at 11.0 µM -10% | [14]; at 33.0 µM 32% | [14]; [18] 51% | [14]; at 50.0 µM 19.4% | [14]; at 100.0 µM 44% | [1]; at 1.2 µM 0% | [1]; at 3.7 µM 1% | [1]; [17] -44% | [1]; at 11.0 µM 4% | [1]; at 33.0 µM 10% | [1]; [18] -15% | [1]; at 50.0 µM 18.6% | [1]; at 100.0 µM 16% | [3]; [17] -58% | [3]; [18] 24% | [3]; at 50.0 µM 0.4% | [4]; at 1.2 µM -6% | [4]; at 3.7 µM -3% | [4]; at 11.0 µM -1% | [4]; at 33.0 µM 1% | [4]; at 100.0 µM 10% | [5]; [17] -51% | [5]; [18] -45% | [5]; at 50.0 µM -75.5% | [6]; at 1.2 µM -4% | [6]; at 3.7 µM -4% | [6]; [17] -67% | [6]; at 11.0 µM -5% | [6]; at 33.0 µM 2% | [6]; [18] 12% | [6]; at 50.0 µM -7.55% | [6]; at 100.0 µM 22% | [7]; at 1.2 µM -5% | [7]; at 3.7 µM 9% | [7]; at 11.0 µM 27% | [8]; at 1.2 µM -11% | [8]; at 3.7 µM -5% | [8]; at 11.0 µM -3% | [8]; at 33.0 µM 39% | [8]; at 100.0 µM 64% | [9]; at 1.2 µM -16% | [9]; at 3.7 µM -6% | [9]; at 11.0 µM 8% | [9]; at 33.0 µM 49% | [10]; [17] -143% | [10]; [18] -19% | [10]; at 50.0 µM 49.6% | [11]; at 1.2 µM -6% | [11]; at 3.7 µM -2% | [11]; at 11.0 µM -1% | [11]; at 33.0 µM 6% | [11]; at 100.0 µM 19%

CCCCCCCCCCCCCCCCCCNc1nc(=O)n(C2CC(OP(=O)(O)OCC3OC(n4cc(F)c(=O)[nH]c4=O)CC3O)C(CO)O2)cc1F (centres undefined)
inactive: [12]; at 1.2 µM 14% | [12]; at 3.7 µM 12% | [12]; at 11.0 µM -1% | [12]; at 33.0 µM 11% | [12]; at 100.0 µM 66% | [15]; at 1.2 µM 9% | [15]; at 3.7 µM 12% | [15]; at 11.0 µM 7% | [15]; at 33.0 µM 8% | [15]; at 100.0 µM 23% | [16]; at 1.2 µM 25% | [16]; at 3.7 µM 8% | [16]; at 11.0 µM -1% | [16]; at 33.0 µM 32% | [14]; at 1.2 µM 27% | [14]; at 3.7 µM 28% | [14]; [17] 34% | [14]; at 11.0 µM 22% | [14]; at 33.0 µM 37% | [1]; at 1.2 µM 9% | [1]; at 3.7 µM 15% | [1]; [17] 24% | [1]; at 11.0 µM 3% | [1]; at 33.0 µM -1% | [1]; at 100.0 µM 61% | [2]; at 1.2 µM 9% | [2]; at 3.7 µM 0% | [2]; at 11.0 µM 3% | [2]; at 33.0 µM -4% | [2]; at 100.0 µM 51% | [3]; [17] 59% | [4]; at 1.2 µM -23% | [4]; at 3.7 µM -33% | [4]; at 11.0 µM -42% | [4]; at 33.0 µM -9% | [4]; at 100.0 µM 54% | [5]; [17] 7% | [5]; [18] 68% | [6]; at 1.2 µM 4% | [6]; at 3.7 µM 5% | [6]; [17] 15% | [6]; at 11.0 µM -27% | [6]; at 33.0 µM -10% | [6]; at 50.0 µM 68.3% | [6]; at 100.0 µM 40% | [7]; at 1.2 µM -38% | [7]; at 3.7 µM -34% | [7]; at 11.0 µM -68% | [7]; at 33.0 µM 15% | [8]; at 1.2 µM 10% | [8]; at 3.7 µM 19% | [8]; at 11.0 µM 7% | [8]; at 33.0 µM 18% | [9]; at 1.2 µM 1% | [9]; at 3.7 µM -5% | [9]; at 11.0 µM -9% | [9]; at 33.0 µM 22% | [10]; [17] 34% | [11]; at 1.2 µM 9% | [11]; at 3.7 µM -9% | [11]; at 11.0 µM -16% | [11]; at 33.0 µM 35%
active: [16]; at 100.0 µM 77% | [14]; [18] 88% | [14]; at 50.0 µM 83.9% | [14]; at 100.0 µM 88% | [1]; [18] 91% | [1]; at 50.0 µM 89.4% | [3]; [18] 95% | [3]; at 50.0 µM 87.7% | [5]; at 50.0 µM 86.3% | [6]; [18] 93% | [7]; at 100.0 µM 79% | [8]; at 100.0 µM 75% | [9]; at 100.0 µM 78% | [10]; [18] 93% | [10]; at 50.0 µM 86% | [11]; at 100.0 µM 89%
